Out of some 360,000 compounds screened, about 8,200 (2.3%) were called active. Rule as the data show it: active = inhibition above about 27%; inactive = the rest. The full list was thinned out, with actives kept by preference.
Molecular target: Fructose-bisphosphate aldolase (Mycobacterium tuberculosis (strain ATCC 25618 / H37Rv)) (UniProt P9WQA3)
Assay: M. tuberculosis aldolase activity blockers – biochemical, fluorescence, strain H37Rv, primary screen (AID 588726);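 also: 0% = vehicle and 100% = reference inhibitor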
Conditions: purified M. tuberculosis FBA, fluorescence read-out, at 1 µM, hits give high values

Chain of Fructose-bisphosphate aldolase (Mycobacterium tuberculosis (strain ATCC 25618 / H37Rv)) (P9WQA3 whole entry, looked up): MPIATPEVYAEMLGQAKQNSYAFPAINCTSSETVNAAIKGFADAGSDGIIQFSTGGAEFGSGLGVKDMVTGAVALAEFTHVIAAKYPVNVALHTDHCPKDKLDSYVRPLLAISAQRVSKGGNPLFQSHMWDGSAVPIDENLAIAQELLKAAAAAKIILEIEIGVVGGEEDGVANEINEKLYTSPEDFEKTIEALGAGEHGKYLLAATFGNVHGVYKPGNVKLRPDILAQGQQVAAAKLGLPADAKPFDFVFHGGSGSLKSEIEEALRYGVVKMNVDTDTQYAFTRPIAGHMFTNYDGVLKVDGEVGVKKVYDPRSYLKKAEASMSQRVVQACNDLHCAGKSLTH

Row | SMILES | inhibition
1 | Cc1cc(C)c2[nH]c(=O)c(CN(Cc3ccccc3)C(=S)NCCCN(C)C)cc2c1 | 5.66% (inactive)
2 | Clc1cccc(-c2nc3nc4ccccc4nc3n2Cc2ccco2)c1 | 17.8% (inactive)
3 | CCCN(CC(=O)Nc1ccccc1C)C(=O)c1ccc(OCC(=O)N2CCOCC2)c(OCC)c1 | -1.46% (inactive)
4 | COc1ccc2c3c(c(=O)oc2c1OCC(=O)C(C)(C)C)CCCC3 | 63.3% (active)
5 | COc1cc(CN2CCCN(C)CC2)c([N+](=O)[O-])cc1OC | 2.5% (inactive)
6 | CCOCCCNc1c(CC)c(C)c(C#N)c2nc3ccccc3n12 | 4.3% (inactive)
7 | COc1cc(/C=C/c2ccc(/C=C/c3cc(OC)c(OC)c(OC)c3)cc2)cc(OC)c1OC | 50.4% (active)
8 | COc1cc2c(cc1OC)C1C(=O)c3cc(OS(C)(=O)=O)c(OC)cc3C1N(C)C2=O (configuration not stated) | 3.73% (inactive)
9 | O=C(Nc1cccc2ccccc12)N1CCN(Cc2ccc3c(c2)OCO3)CC1 | 41.2% (active)
10 | O=C(NCc1cccc(Cl)c1)C1CCN(c2nnc(N3CCCC3=O)s2)CC1 | -1.53% (inactive)
11 | Cc1ccc(NC(=O)C(CC(=O)O)C2CCCO2)c(C)c1 (configuration not stated) | 2.55% (inactive)
12 | COc1ccc(OC)c(NC(=O)Cn2c(=O)oc3ccccc32)c1 | -2.86% (inactive)
13 | COc1cc2c(cc1O)C(SC)=NC(C)(C)C2 | 0.86% (inactive)
14 | CCCCNC(=O)N1CCCC(N(C)CCc2ccc(OC)c(OC)c2)C1 (configuration not stated) | 3% (inactive)
15 | Cc1ccc(CN2CCC(N3CCC(C(=O)NCC4CCCO4)CC3)CC2)o1 (configuration not stated) | -1.69% (inactive)
16 | N#CC1(Nc2ccc3c4c(cccc24)CC3)CCCCC1 | 48% (active)
17 | O=C1NCC(Nc2ccccc2)C(=O)N1 (configuration not stated) | -2.44% (inactive)
18 | Cc1ccc2nc(-c3ccc(NC(=O)c4cccnc4)cc3)oc2c1 | -7.14% (inactive)
19 | CCOc1c2ccc(C(=O)NCc3ccc(OC(F)(F)F)cc3)cc2nn1C | 44% (active)
20 | CCNC(=S)N(CCN(CC)CC)Cc1cc2cc3c(cc2[nH]c1=O)OCO3 | 32.3% (active)
21 | Cc1cc(Cl)ccc1N1C(=O)CC(SCCC(=O)O)C1=O (configuration not stated) | 5.32% (inactive)

Row | SMILES | inhibition
22 | O=C(CCC1CCN(C(=O)c2cccc(Cl)c2F)CC1)Nc1ccccc1 | -0.26% (inactive)
23 | Cc1ccccc1CCN(CC(=O)NC1CCCCC1)C(=O)c1csnn1 | -2.02% (inactive)
24 | O=C(c1cc(-c2ccco2)nc2ccccc12)N(Cc1nnc(-c2ccc(Cl)cc2)o1)C1CC1 | 46.8% (active)
25 | CCCSc1nc2c(c(=O)n(C)c(=O)n2C)n1Cc1ccc(C)cc1 | 1.01% (inactive)
26 | CCOC(=O)CNC(=O)CN1C(=O)CCSc2ccccc21 | 0.13% (inactive)
27 | CC1C2Cn3c(nc4ccccc43)C1N(C)O2 (configuration not stated) | -1.64% (inactive)
28 | O=C(c1ccccc1[N+](=O)[O-])N1CCC2(CC1)OCCO2 | 0.71% (inactive)
29 | Cc1cc(=O)oc2cc(NC(=O)C3CC(=O)N(Cc4ccccc4)C3)ccc12 (configuration not stated) | 68.5% (active)
30 | CCCCn1c(-c2cccc(C)c2)nc2cc3[nH]c(=O)c(C(C)C)nc3cc21 | 87.6% (active)
31 | CCCn1nc(NS(=O)(=O)c2ccc(F)cc2)c2cc3ccccc3nc21 | 1.96% (inactive)
32 | O=c1[nH]c2ccccc2n2c(-c3ccccc3)nnc12 | 4.09% (inactive)
33 | CCOc1ccccc1C(=O)NC1CC2CCCC(C1)N2Cc1ccccc1 (configuration not stated) | -3.49% (inactive)
34 | COc1ccc(CNC(=O)COc2ccccc2C(=O)c2cnn(-c3ccccc3)c2)cc1OC | 6.29% (inactive)
35 | Cc1cc(C)cc(NC(=O)C(OC(=O)c2ccc(O)cc2)c2ccccc2)c1 (configuration not stated) | 2.39% (inactive)
36 | CCCn1c(=O)c(-c2ccccc2)c(O)c2ccccc21 | 35.6% (active)
37 | O=C(OCCO)c1cc(Cl)c(C(=O)OCCO)cc1Cl | -2.53% (inactive)
38 | CCOc1ccc(C(CC(=O)O)NC(=O)C23CC4CC(CC(C4)C2)C3)cc1OC (configuration not stated) | -2.94% (inactive)
39 | COc1cccc(-c2sc3ccc(OC)cc3c2-c2ccc(OCCN3CCCCC3)cc2)c1 | 0.81% (inactive)
40 | CSc1ccc(CN2CCC2(C)C(=O)Nc2ccc(C)c(O)c2)cc1 (configuration not stated) | -1.62% (inactive)
41 | COC(=O)C1=C(C)N(C)C(=S)NC1c1cc(OC)ccc1OC (configuration not stated) | 2.6% (inactive)
42 | C=CC[C@@H](CC(=O)N[C@@H](CO)Cc1ccccc1)C(=O)N[C@H](COC(=O)[C@H](CC=C)CC(=O)OC(C)(C)C)Cc1ccccc1 | 3.8% (inactive)

Row | SMILES | inhibition
43 | Cc1[nH]nc(-c2ccc(OCc3cnn(-c4ccccc4)c3)cc2O)c1Oc1ccc(Cl)cc1 | 3.96% (inactive)
44 | COc1ccc(CCNC(=O)C(=O)Nc2ccc3nc4n(c(=O)c3c2)CCCCC4)cc1OC | -5.38% (inactive)
45 | N#C[C@]1(S(=O)(=O)c2ccccc2)C[C@@H]2ON=C(c3cccc(Br)c3)[C@@H]2C1 | 2.3% (inactive)
46 | CCOC(=O)CSc1nc2c(c(=O)n(Cc3ccccc3Cl)c(=O)n2C)n1C | 88% (active)
47 | CC12CCC(C(=O)N3CCN(c4ncccn4)CC3)(c3nc4ccccc4nc31)C2(C)C (configuration not stated) | 30% (active)
48 | CCn1nc(C)cc1C(=O)N1CCCC(C(=O)c2cccc(OC)c2)C1 (configuration not stated) | -1.49% (inactive)
49 | O=C(CN(C(=O)c1csnn1)c1ccc(Br)cc1)NC1CCCC1 | 2.14% (inactive)
50 | CCCCNc1nc2ccccc2nc1NS(=O)(=O)c1cccs1 | 6.38% (inactive)
51 | CN(CCc1ccccn1)C1CCCN(S(=O)(=O)c2ccccc2Cl)C1 (configuration not stated) | -1.97% (inactive)
52 | O=C(CCCN1C(=O)c2cccc3cccc(c23)C1=O)N1CCN(Cc2ccc3c(c2)OCO3)CC1 | 10.2% (inactive)
53 | CC(Sc1nnc(-c2ccccc2F)n1C1CC1)C(N)=O (configuration not stated) | -0.8% (inactive)
54 | COCc1cc(=O)[nH]c(SC)n1 | 2.44% (inactive)
55 | COc1ccc(C)cc1NC(=O)c1[nH]c(C)c(C(C)=O)c1C | 0.08% (inactive)
56 | CC(C)NC(=O)C(=O)NCCN1CCN(S(=O)(=O)c2ccc(Cl)cc2)CC1 | 2.59% (inactive)
57 | Cn1c(-c2ccco2)nc2cc3ccccc3cc21 | 81.7% (active)
58 | O=C(NCCCn1ccnc1)C1CCCN(S(=O)(=O)c2cc(Cl)ccc2Cl)C1 (configuration not stated) | -0.78% (inactive)
59 | O=C(Nc1ccc([N+](=O)[O-])cc1)C1(c2ccccc2)CCOCC1 | -1.46% (inactive)
60 | Cc1cc(C)c2c(n1)nn1c(-n3ccnc3)cc(C)nc21 | 27.6% (active)
61 | C=CCn1c(COc2ccc(F)cc2)nnc1SCC(=O)Nc1cccc(S(N)(=O)=O)c1 | 0.32% (inactive)
62 | C=CCn1c(SCc2nnc(-c3ccccc3)o2)nnc1C(O)c1ccccc1 (configuration not stated) | 1.46% (inactive)

From PubChem BioAssay AID588726 (The Scripps Research Institute Molecular Screening Center, 2011)
